The results in this text go back to PubChem BioAssay (EPA / NIEHS).

As a reminder, the AC50 is the concentration at which the activity in the assay is half-maximal.

Each structure is given as a SMILES string. Records with an inconclusive call do not appear. The source holds several records for some structures; these can differ, active in one and inactive in another. Activity calls are given as the source filed them. Rule for the calls, unless noted: active = hit-call score of the fitted dose curve at least 0.9, where 1 is the maximum; inactive = score below 0.9.

The first test can be described thus: CCTE_Shafer_MEA_acute_LDH: CCTE's Lactate Dehydrogenase Assay for Cytotoxicity in the Neural Acute Assay, Shafer Lab (AID 2284086; active = hit-call score of the fitted dose curve at least 0.9, where 1 is the maximum;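 note: active means LDH release rises above DMSO vehicle level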). In a few lines:
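Medium from rat cortical neuron MEA cultures sampled right after the 40 min compound-exposure recording; released LDH measured by absorbance at 490 nm. Analyzed as signal gain relative to DMSO.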
For the molecule `CCCCC(CC)COCC1CO1` (stereo unspecified), the molecule was classed as inactive. Still for that read-out and setting: with `CCCCC(CC)COC(=O)c1ccccc1O` (stereo unspecified) the entry was “inactive”; with `O=C1CCCN1CCO`, “inactive”. On the same count and under the same terms, for `O=C(c1ccc(O)cc1)c1ccc(O)cc1O` the value was “inactive”; for `Nc1ncn([C@@H]2O[C@H](CO)[C@@H](O)[C@H]2O)c(=O)n1`, “inactive”. Same read-out and setting: with `CCOC(=O)c1ccccc1C(=C1C=C(Br)C(=O)C(Br)=C1)c1cc(Br)c(O)c(Br)c1` the entry was “inactive”. Turning to `Nc1ccc(N)c(Cl)c1`, the molecule was called inactive.

For the molecule `C=C[Si](OC(C)=O)(OC(C)=O)OC(C)=O`, the molecule was called inactive.

Take `CCO[Si](C)(OCC)OCC`: the molecule was called inactive.

With `CO[Si](OC)(OC)c1ccccc1`, the molecule was classed as inactive. On the same count and under the same terms, for `CN1C(=O)N(C)C(O)C1O` (stereo unspecified) the value was “inactive”.

The nature of a further test: CCTE_Shafer_MEA_dev_mutual_information_norm: CCTE's Neural Network Formation Assay for Mutual Information Normalization, Shafer Lab (AID 2284091).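 For AC50: mutual information between electrodes summarised as area under curve across four recording days; potency is for a decrease in mutual information relative to DMSO.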 In a few lines: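 Primary rat cortical neurons on PEI-coated 48-well MEA plates, 1.5 x 10^5 cells/well, exposed from day 0 through day 12 with re-dosing at DIV 5 and 9. Mutual information between electrodes recorded days 5, 7, 9, 12; trapezoidal AUC, loss-of-signal fit versus DMSO.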
Consider `CN(C)c1ccc(C(=N)c2ccc(N(C)C)cc2)cc1`, for which the AC50 was 975 nM (active). With `N[C@H]1C(O)O[C@H](CO)[C@H](O)[C@@H]1O` (stereo partly specified), the outcome was inactive. Same read-out and setting: for `COC(F)(F)C(F)(C(F)(F)F)C(F)(F)F` the value was “inactive”; for `FC(F)=C(F)OC(F)(F)C(F)(F)C(F)(F)F`, “inactive”.

For `CCOC(F)(F)C(F)(F)C(F)(F)C(F)(F)F`, the molecule was called inactive. The same measure, in the same setting: with `c1ccc2c(c1)ccc1cc3c(ccc4ccccc43)cc12` the entry was “inactive”. Consider `Nc1ncn([C@@H]2O[C@H](CO)[C@@H](O)[C@H]2O)c(=O)n1`, for which the AC50 was 1390 nM (active) and the molecule was called inactive.

In the case of `CC1(C)S[C@@H]2[C@H](NC(=O)COc3ccccc3)C(=O)N2[C@H]1C(=O)O`, the call was inactive. Same read-out and setting: for `CC=CC(F)(F)C(F)(F)C(F)(F)F` the value was “inactive”.

A short description of another test: CCTE_Shafer_MEA_dev_correlation_coefficient_mean: CCTE's Neural Network Formation Assay for Mean Correlation Coefficient, Shafer Lab (AID 2284093).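 For AC50: well mean pairwise spike train correlation integrated as AUC over recording days 5 to 12; potency fitted for loss of correlation relative to DMSO vehicle wells.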 In outline:
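Spontaneous activity recorded on days 5, 7, 9 and 12 post-plating; pairwise spike correlations are averaged across active electrodes and collapsed to an area-under-curve. Rat cortical cultures are dosed from plating through 12 days, with compound renewed at media changes.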
As to `CN(C)c1ccc(C(=N)c2ccc(N(C)C)cc2)cc1`, the AC50 was 1710 nM (active). Take `N[C@H]1C(O)O[C@H](CO)[C@H](O)[C@@H]1O` (stereo partly specified): the concentration at half-maximal activity (AC50) was 25400 nM (active). As for `COC(F)(F)C(F)(C(F)(F)F)C(F)(F)F`, the result was inactive. Still for that read-out and setting: with `FC(F)=C(F)OC(F)(F)C(F)(F)C(F)(F)F` the entry was “inactive”; with `CCOC(F)(F)C(F)(F)C(F)(F)C(F)(F)F`, “inactive”; with `c1ccc2c(c1)ccc1cc3c(ccc4ccccc43)cc12`, “inactive”.

For `Nc1ncn([C@@H]2O[C@H](CO)[C@@H](O)[C@H]2O)c(=O)n1`, the AC50 is 2910 nM (active) and the molecule was called inactive. Regarding `CC1(C)S[C@@H]2[C@H](NC(=O)COc3ccccc3)C(=O)N2[C@H]1C(=O)O`, the outcome was inactive. Consider `CC=CC(F)(F)C(F)(F)C(F)(F)F`, for which the concentration at half-maximal activity (AC50) was 3710 nM (active).
